This note sets out measurements from PubChem BioAssay (Tox21).

A number with no mark means an inactive call. Inconclusive results are not listed. The source made the active and inactive calls. Unless noted, the call rests on the fitted dose curve; in most records, active means well fitted curve in the direction sought with a large enough effect in the repeat runs; inconclusive means weak or mixed curves; inactive means no such curve, though single readings can be large; an effect the other way counts as inactive or inconclusive.

The nature of experiment [1]: qHTS assay for small molecules that induce genotoxicity in human embryonic kidney cells expressing luciferase-tagged ATAD5 (AID 651632). Further: nearly all actives have a fitted effect of over 15% in size. A digest of the protocol:
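Test compounds were delivered by pin tool onto HEK293T reporter cells (2,000/well) expressing ATAD5 fused to luciferase. After 16 hr at 37C, 5% CO2, Amplite was added for 30 min at room temperature and luminescence was measured.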

The nature of experiment [2]: qHTS assay for small molecules that induce genotoxicity in human embryonic kidney cells expressing luciferase-tagged ATAD5 - cell viability (AID 651634; calls by dose curve; further: nearly all actives have a fitted effect of over 25% in size; further: potency means the concentration at half of the fitted maximal effect). Put shortly: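 Quantitative high-throughput format. HEK293T cells expressing ATAD5 fused to luciferase were plated at 2,000 cells/well and treated 15.5 hr with compound versus DMSO. Viability was determined by fluorescent live-cell protease substrate, 30 min at 37C.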
(Quantitative high-throughput screening tests each substance at several concentrations.)

A short description of experiment [3]: qHTS assay for small molecule disruptors of the mitochondrial membrane potential - cell viability (AID 720634; calls by dose curve;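 further: human HepG2 liver cancer cells; series mostly up to about 83 µM; nearly all actives have a fitted effect of over 20% in size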). A digest of the protocol: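 Same-well counter-screen: following the MMP dye addition, CellTiter-Glo was added to 1 hr compound-treated HepG2 cells and luminescence read after 30 min at room temperature.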
Experiment [4] can be described thus: qHTS assay to test for compound auto fluorescence at 590 nm (red) in HepG2 cells (AID 720674). Put shortly: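 Fluorescence at 590 nm emission following 540 nm excitation was recorded from HepG2 wells one hour after compound transfer, with DMSO-only wells as vehicle and Rose Bengal sodium equivalency as the scale.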
Experiment [5] can be described thus: qHTS assay to test for compound auto fluorescence at 535 nm (green) in HepG2 cells (AID 720675).
The nature of experiment [6]: qHTS assay to test for compound auto fluorescence at 460 nm (blue) in HEK293 cell free culture (AID 720681). Further: potency means the concentration at half of the fitted maximal effect. Put shortly: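 Compounds were added to cell-free DMEM with 10% FBS and fluorescence read directly. The blue channel used 405 nm excitation and 460 nm emission, with triamterene as the reference fluorophore.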
Experiment [7] can be described thus: qHTS assay to test for compound auto fluorescence at 535 nm (green) in HEK293 cell free culture (AID 720682). A digest of the protocol: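 Measurement is a direct plate read of green fluorescence (485 nm in, 535 nm out) after compound addition to serum-supplemented DMEM lacking cells, with fluorescein used to express intensities.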
A short description of experiment [8]: qHTS assay to test for compound auto fluorescence at 590 nm (red) in HEK293 cell free culture (AID 720683). Put shortly:
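Cell-free wells of DMEM with 10% FBS received compound, and intrinsic fluorescence was read at excitation/emission 540/590 nm. Values expressed as equivalence to Rose Bengal sodium.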

Experiment [9] is described as follows: qHTS assay to test for compound auto fluorescence at 460 nm (blue) in HepG2 cell free culture (AID 720685). Further: potency means the concentration at half of the fitted maximal effect. Put shortly: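 Cell-free plates of MEM plus 10% FBS received 23 nL compound or DMSO vehicle; blue-channel (405/460 nm) intensity scored against triamterene as reference fluorophore.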
Experiment [10] is described as follows: qHTS assay to test for compound auto fluorescence at 535 nm (green) in HepG2 cell free culture (AID 720686).
Experiment [11] is described as follows: qHTS assay to test for compound auto fluorescence at 460 nm (blue) in HepG2 cells (AID 720687). Further: potency means the concentration at half of the fitted maximal effect. Put shortly:
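HepG2 cells in MEM with 10% FBS, attached overnight at 37 C, were exposed to compound or DMSO for 1 hr at 37 C, 5% CO2. Blue fluorescence was read at 405/460 nm, with triamterene as reference fluorophore.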

Experiment [12] in a line: qHTS assay to identify small molecule antagonists of the glucocorticoid receptor (GR) signaling pathway - cell viability counter screen (AID 720693). Further: nearly all actives have a fitted effect of over 55% in size.
Experiment [13] can be described thus: qHTS assay to identify small molecule antagonists of the thyroid receptor (TR) signaling pathway (AID 743065). Further: series mostly up to about 70 µM; nearly all actives have a fitted effect of over 55% in size. A digest of the protocol: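 GH3.TRE-Luc rat pituitary cells (two TREs driving luciferase) were dosed with compound, then stimulated with 1 nM T3 (final) for 23.5 h at 37 C. ONE-Glo luminescence was the read-out, with CellTiter-Fluor fluorescence as the cytotoxicity counter-screen.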

The subject of experiment [14] is thyroid hormone receptor (rat, GH3 cells). Description: qHTS assay to identify small molecule agonists of the thyroid receptor (TR) signaling pathway (AID 743066; calls by dose curve).
A short description of experiment [15]: qHTS assay to identify small molecule antagonists of the estrogen receptor alpha (ER-alpha) signaling pathway - cell viability counter screen (AID 743074; calls by dose curve;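 further: HEK293 cells carrying ER-alpha-UAS-bla reporter stimulated with 17beta-estradiol; nearly all actives have a fitted effect of over 45% in size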).
Experiment [16] in a line: qHTS assay to identify small molecule antagonists of the estrogen receptor alpha (ER-alpha) signaling pathway using the BG1 cell line - cell viability counter screen (AID 743081).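 Further: compound given together with 17beta-estradiol as the ER stimulus; series mostly up to about 70 µM; nearly all actives have a fitted effect of over 45% in size.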
Experiment [17] has as its target Aromatase (Homo sapiens) (UniProt P11511). Description: qHTS assay to identify aromatase inhibitors (AID 743083). Further: series mostly up to about 70 µM; nearly all actives have a fitted effect of over 55% in size.
Experiment [18] is described as follows: qHTS assay to identify aromatase inhibitors - cell viability counter screen (AID 743084).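 Further: cells stimulated with testosterone during compound exposure; nearly all actives have a fitted effect of over 55% in size.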 Further: potency means the concentration at half of the fitted maximal effect.
Experiment [19] deals with Aryl hydrocarbon receptor (Homo sapiens) (UniProt P35869). Description: qHTS assay to identify small molecule that activate the aryl hydrocarbon receptor (AhR) signaling pathway (AID 743085).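 Further: HG2L7.5c1 human HepG2 liver cells with stably integrated DRE-driven firefly reporter; series mostly up to about 70 µM; nearly all actives have a fitted effect of over 15% in size.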 A digest of the protocol: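 24 h compound exposure, 37C, HepG2-derived HG2L7.5c1 cells with DRE-responsive luciferase. Readouts: fluorescence viability, then luminescence at room temperature after 30 min.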

Experiment [20] is described as follows: qHTS assay to identify small molecule phospholipidosis (PLD) inducers (AID 1259344; active means well fitted curve in the direction sought with a large enough effect; an effect the other way counts as inactive or inconclusive). A digest of the protocol:
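Image-based: LipidTOX Red pit count/intensity per well and per cell; HepG2, 24 h compound at 37 C, PFA fixation, Hoechst counterstain.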
Tags describe the fitted curve by direction and shape or compound fluorescence and quenching.

Sequence of Aromatase (Homo sapiens) (P11511 whole entry, looked up): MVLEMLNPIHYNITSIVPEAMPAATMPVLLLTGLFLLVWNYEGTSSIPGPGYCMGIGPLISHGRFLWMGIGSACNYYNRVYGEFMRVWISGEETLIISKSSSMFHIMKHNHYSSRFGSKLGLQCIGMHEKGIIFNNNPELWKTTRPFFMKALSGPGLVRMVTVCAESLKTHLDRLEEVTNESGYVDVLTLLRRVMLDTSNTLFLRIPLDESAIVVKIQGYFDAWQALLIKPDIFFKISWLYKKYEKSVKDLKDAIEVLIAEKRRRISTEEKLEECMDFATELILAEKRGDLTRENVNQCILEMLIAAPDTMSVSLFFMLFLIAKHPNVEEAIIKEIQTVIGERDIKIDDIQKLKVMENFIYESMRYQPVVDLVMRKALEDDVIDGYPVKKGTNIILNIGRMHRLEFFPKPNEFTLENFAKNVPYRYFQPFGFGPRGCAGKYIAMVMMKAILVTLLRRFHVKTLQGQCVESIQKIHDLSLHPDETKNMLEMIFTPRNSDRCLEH
Sequence of Aryl hydrocarbon receptor (Homo sapiens) (P35869 whole entry, looked up): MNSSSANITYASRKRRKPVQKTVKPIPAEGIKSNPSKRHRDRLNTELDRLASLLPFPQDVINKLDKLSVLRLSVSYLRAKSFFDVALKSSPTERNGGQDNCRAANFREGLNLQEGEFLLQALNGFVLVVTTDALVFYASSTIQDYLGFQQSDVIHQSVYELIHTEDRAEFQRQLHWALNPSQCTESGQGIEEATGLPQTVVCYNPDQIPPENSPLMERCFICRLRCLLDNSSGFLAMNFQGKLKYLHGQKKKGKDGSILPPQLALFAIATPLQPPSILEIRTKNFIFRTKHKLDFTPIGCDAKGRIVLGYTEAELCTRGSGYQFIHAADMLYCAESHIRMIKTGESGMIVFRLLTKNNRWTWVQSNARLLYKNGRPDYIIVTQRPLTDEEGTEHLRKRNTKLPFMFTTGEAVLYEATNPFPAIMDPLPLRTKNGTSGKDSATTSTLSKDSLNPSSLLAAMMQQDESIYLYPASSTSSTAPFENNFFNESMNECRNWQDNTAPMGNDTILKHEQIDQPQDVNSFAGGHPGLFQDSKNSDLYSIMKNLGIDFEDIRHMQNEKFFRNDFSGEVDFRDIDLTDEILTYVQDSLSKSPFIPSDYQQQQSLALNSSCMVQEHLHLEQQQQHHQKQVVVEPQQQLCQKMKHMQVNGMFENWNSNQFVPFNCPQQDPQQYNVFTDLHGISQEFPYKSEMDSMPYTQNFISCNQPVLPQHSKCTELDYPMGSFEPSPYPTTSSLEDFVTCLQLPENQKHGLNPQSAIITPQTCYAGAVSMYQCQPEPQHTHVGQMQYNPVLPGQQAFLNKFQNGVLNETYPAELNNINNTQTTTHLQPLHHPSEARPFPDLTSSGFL

For `O=C(NC(=O)c1c(F)cccc1F)Nc1ccc(Cl)c(Oc2ncc(C(F)(F)F)cc2Cl)c1`, the Potency result in experiment [1], in experiment [2], in experiment [3], in [5], in experiment [6] and in experiment [7] was “inactive” in each case. The Potency result in [9], in [10], in experiment [11], in experiment [12], in experiment [13] and in [14] was “inactive” in each case. The Potency entry in experiment [15], in experiment [16], in experiment [17], in [18], in experiment [19] and in [20] was “inactive” throughout. For the same compound, the call in experiment [4] and in experiment [8] was inactive.

As to `O=c1ccc2cc(O[C@@H]3O[C@H](CO)[C@@H](O)[C@H](O)[C@H]3O)c(O)cc2o1`, the Potency result in [1], in experiment [3], in experiment [7], in experiment [10], in experiment [12] and in experiment [13] was “inactive” throughout. Besides, the Potency result in [14], in experiment [15], in experiment [17], in experiment [19] and in experiment [20] was “inactive” each time. The result in experiment [4] and in experiment [8] was inactive. The Potency in experiment [6] is 8.91 µM (active); in experiment [9], 8.91 µM [fluorescent] (active); in experiment [11], 10 µM [fluorescent] (active).

`CCC1(c2ccccc2)C(=O)NC(=O)N(C)C1=O` (centres undefined): the Potency result in experiment [1], in experiment [2], in experiment [3], in experiment [5], in experiment [6] and in experiment [7] was “inactive” in each case. In addition, the Potency result in experiment [9], in experiment [10], in experiment [11], in experiment [12], in experiment [13] and in experiment [14] was “inactive” each time. For the same compound, the Potency result in [16], in experiment [17], in experiment [18], in experiment [19] and in [20] was “inactive” each time. In addition, the result in experiment [4] and in experiment [8] was inactive.

For the compound `Cc1nnc2n1-c1ccc(Cl)cc1C(c1ccccc1Cl)=NC2`, the Potency entry in experiment [3], in [5], in [6], in experiment [7], in [9] and in experiment [10] was “inactive” each time. Also, the Potency result in experiment [11], in experiment [12], in experiment [13], in experiment [14], in [15] and in [16] was “inactive” throughout. For the same compound, the Potency entry in [17], in [18] and in [20] was “inactive” each time. Besides, the outcome in experiment [4] and in experiment [8] was inactive.

Turning to `N#CC(C#N)=Cc1cc(O)c(O)c(O)c1`, the Potency result in experiment [1], in experiment [3], in experiment [6], in experiment [7], in experiment [9] and in [11] was “inactive” each time. Moreover, the Potency result in [12], in [14], in [15] and in experiment [20] was “inactive” in each case. Further, the Potency is 29.8 µM (active) in [2] and 26.6 µM (active) in experiment [18]. Further, the compound was called inactive in [4] and in experiment [8].

`C/C=C(\CC)C(=O)NC(N)=O`: the Potency result in experiment [1], in experiment [2], in experiment [3], in experiment [5], in experiment [6] and in experiment [7] was “inactive” each time. Also, the Potency result in experiment [9], in experiment [10], in experiment [11], in experiment [12], in experiment [13] and in experiment [14] was “inactive” throughout. The Potency result in [15], in [16], in experiment [17], in [18], in experiment [19] and in experiment [20] was “inactive” throughout. Also, the compound was classed as inactive in experiment [4] and in [8].

With `O=C1Nc2ccc(Cl)cc2C(c2ccccc2Cl)=NC1O` (centres undefined), the Potency entry in experiment [1], in experiment [2], in experiment [3], in experiment [5], in [6] and in experiment [7] was “inactive” each time. The Potency entry in experiment [9], in experiment [10], in [11], in experiment [12], in experiment [13] and in experiment [14] was “inactive” throughout. Further, the Potency result in experiment [15], in [16], in experiment [17], in experiment [18], in experiment [19] and in experiment [20] was “inactive” each time. The outcome in [4] and in [8] was inactive.

For the compound `CCC1C(C)=NN=C(c2ccc(OC)c(OC)c2)c2cc(OC)c(OC)cc21` (centres undefined), the Potency result in experiment [2], in [3], in experiment [5], in [6], in [7] and in [9] was “inactive” in each case. Further, the Potency result in experiment [10], in experiment [11], in [13], in experiment [14], in experiment [15] and in [16] was “inactive” in each case. Besides, the Potency result in experiment [17], in experiment [18], in experiment [19] and in experiment [20] was “inactive” in each case. The result in experiment [4] and in experiment [8] was inactive.

Consider `CC[C@H]1[C@@H]2C[C@H]3[C@@H]4N(C)c5ccccc5[C@]45C[C@@H](C2[C@H]5O)N3[C@@H]1O` (some centres undefined), for which the Potency result in [1], in experiment [2], in experiment [3], in experiment [5], in experiment [6] and in experiment [7] was “inactive” each time. Also, the Potency entry in [9], in [10], in [11], in experiment [12], in experiment [13] and in experiment [14] was “inactive” throughout. Besides, the Potency result in [15], in experiment [16], in [17], in experiment [18], in [19] and in [20] was “inactive” in each case. For the same compound, the compound was classed as inactive in [4] and in experiment [8].
